# A selection: hits, their analogues and other compounds. The true share with any hit is near 3%.
# Mcl1-Bid inh: Mcl-1/Bid binding inhibitors, primary screen, biochemical, TR-FRET, 1536-well; Induced myeloid leukemia cell differentiation protein Mcl-1 (Homo sapiens), Q07820; TR-FRET Mcl-1/Bid-Dy647 peptide binding; inhibition, % at 21.7 µM; hit rate 0.97% among 220,000; AID 1021, 2008;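 active means compounds that cut the binding signal by more than half at the single screening dose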;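 further: His-tagged Mcl-1 with europium anti-His antibody binding Bid BH3 peptide; 0% = Mcl-1 plus peptide wells and 100% = peptide-only wells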
# Target sequence (Q07820 whole entry, looked up): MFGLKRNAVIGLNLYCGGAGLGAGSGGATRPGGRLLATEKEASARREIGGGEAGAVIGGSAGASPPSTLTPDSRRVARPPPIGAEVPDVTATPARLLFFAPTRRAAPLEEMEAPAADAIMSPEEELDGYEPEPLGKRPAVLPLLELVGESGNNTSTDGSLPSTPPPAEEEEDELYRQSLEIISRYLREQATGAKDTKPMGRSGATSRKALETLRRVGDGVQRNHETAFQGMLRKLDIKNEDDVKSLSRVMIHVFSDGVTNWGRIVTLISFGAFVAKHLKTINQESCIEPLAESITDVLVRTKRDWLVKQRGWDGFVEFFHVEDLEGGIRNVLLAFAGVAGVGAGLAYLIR
# 14-3-3 Bad PPI: inhibitors of 14-3-3 zeta/Bad binding, primary screen, biochemical, TR-FRET, bovine 14-3-3 zeta. TR-FRET 14-3-3zeta/Dy647-pBad peptide displacement, 1 h. inhibition, % at 21.7 µM. hit rate 0.71% among 220,000;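 active means inhibition above about 70%, limit read from the data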;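 further: 0% = full 14-3-3 plus peptide FRET controls and 100% = background without 14-3-3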
# Bim-Mcl-1: inhibitors of Bim peptide binding to Mcl-1, primary screen, biochemical, bead-based flow cytometry, multiplex | Induced myeloid leukemia cell differentiation protein Mcl-1 (Homo sapiens), Q07820 | Bim peptide-Mcl-1 binding | inhibition, % at 10 µM | hit rate 0.1% among 190,000 | AID 1009, 2008; in the data active means inhibition above about 40%;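 further: 0% = no compound tracer wells and 100% = peptide blocker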
# Mcl1 Noxa PPI: Mcl-1/Noxa binding inhibitors, primary screen, biochemical, TR-FRET, 1536-well; Induced myeloid leukemia cell differentiation protein Mcl-1 (Homo sapiens), Q07820; TR-FRET Mcl-1/Noxa peptide binding, 2 h; inhibition, % at 21.7 µM; hit rate 1.5% among 220,000; AID 1022, 2008;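 active means compounds that cut the protein-peptide binding signal by more than 50% relative to plate controls in a single-dose test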;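 further: His-tagged Mcl-1 with rhodamine Noxa BH3 peptide and terbium anti-His antibody; 0% = Mcl-1 plus Noxa peptide wells and 100% = peptide-only wells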
# Arbovirus anti: antivirals against arbovirus infection, primary screen, cell-based, full library, 10K replicate subset | arbovirus infection cell-based antiviral screen | hit rate 0.37% among 200,000 | inhibition, % at 10 µM; in the data active means inhibition above about 30%
# Numbers without * were called inactive; . = no result given; [ ] = dose if it differs, or a comment.
SMILES,Mcl1-Bid inh,14-3-3 Bad PPI,Bim-Mcl-1,Mcl1 Noxa PPI,Arbovirus anti
Cc1ccc(S(=O)(=O)N2CCCOC2CNC(=O)C(=O)NCc2ccncc2)cc1 (centres undefined),4,-3,-5,4,0
O=C(Nc1cccc(-c2cn3ccccc3n2)c1)c1cc2ccccc2oc1=O,60*,64,2,59*,-10
Cc1cccc(OCCCCCn2ccnc2)c1,51*,70,3,16,5
CCn1c(=N)c(S(=O)(=O)c2ccccc2)cc2c(=O)n3ccccc3nc21,9,79*,2,19,-12
Cc1ccc(-c2noc(-c3ccccc3C(=O)N3CCN(C)CC3)n2)cc1,71*,-5,-3,6,-5
O=C(CSCc1ccccn1)Nc1ccccc1,-23,-2,2,-9,0
Cc1nnc(Sc2cc(C(=O)NC3CC3)c3ccccc3n2)s1,99*,0,.,0,.
Cc1cc(C2=NNC(=NC3CC3)SC2)c(C)n1-c1c(C)n(C)n(-c2ccccc2)c1=O,7,15,-2,52*,6
COC(=O)Cc1ccc(O)c(N)c1,-46,-7,-1,19,0
COc1cc(/C=C/C(=O)OCC(=O)Nc2ccc([N+](=O)[O-])cc2)ccc1O,-24,-4,.,26,.
CC1CCc2c(C(=O)NCCN3CCOCC3)csc2C1 (centres undefined),-35,2,4,-12,5
O=C(CN1CCN(C2CCCCC2)CC1)NCCC1=CCCCC1,51*,57,3,33,-8
CCC(C)n1ncn(-c2ccc(N3CCN(c4ccc(OCC5COC(Cn6cncn6)(c6ccc(Cl)cc6Cl)O5)cc4)CC3)cc2)c1=O (centres undefined),14,-2,-2,-4,-18
COc1ccc(CSc2nnnn2-c2ccccc2)cc1,2,-5,0,0,-1
Cc1ccc(SCC(=O)NC(=O)c2ccc(S(=O)(=O)N(C)C)cc2)cc1C,-8,-16,0,0,0
CC(=O)N1CCc2ccc(S(=O)(=O)N3CC(C)OC(C)C3)cc21 (centres undefined),-6,12,11,-5,5
O=[N+]([O-])c1ccc(-c2cc(-c3ccc(Cl)cc3)n[nH]2)cc1,44,65,3,81*,-10
CCOc1nsc(OCC)n1,-4,1,.,59*,.
O=C(Nn1cnnc1)c1ccccc1CCc1ccccc1,97*,3,-5,19,2
C=CCNc1nc(-c2ccc(O)c(C(N)=O)c2)cs1,-26,76*,0,35,3
COc1ccc(C(=O)Nn2c(SCc3cccc([N+](=O)[O-])c3)nc3ccccc3c2=O)cc1,-6,14,-3,-9,3
CCN(CC)c1ccc(NC(=O)CCNC(=O)c2ccco2)cc1,-74,-20,-1,79*,-5
Clc1ccccc1OCCN1CCC(Cc2ccccc2)CC1,63*,38,-3,30,10
Cn1ccnc1C(=O)c1cc(SCC(=O)N2CCOCC2)nc2ccccc12,-16,3,-5,2,7
CC(=O)OCC(=O)NCC(=O)c1c[nH]c2ccccc12,-8,-9,-1,3,-3
SMILES,Mcl1-Bid inh,14-3-3 Bad PPI,Bim-Mcl-1,Mcl1 Noxa PPI,Arbovirus anti
CC(C)(C)C(=O)Nc1nc(C2CCCN2S(=O)(=O)c2ccc(Cl)cc2)cs1 (centres undefined),-19,71*,2,-8,15
CN(C)C=Nc1nonc1-c1ccccc1,1,-8,.,0,.
CCC(CO)NCC(O)COCc1ccc2c(c1)OCO2 (centres undefined),4,2,2,11,8
Cc1ccc2c(c1)NC(=O)c1cccnc1N2,-76,6,-2,77*,-5
O=C(O)CSc1cc(NS(=O)(=O)c2cccc([N+](=O)[O-])c2)c2ccccc2c1O,16,86*,.,76*,.
C=CCN1C(=O)/C(=C/c2ccsc2)SC1=S,1,-8,64*,17,-3
O=C(O)CCCC(=O)Nc1nc2n(n1)C(c1ccc(F)cc1)CC(c1ccc(Cl)cc1)N2 (centres undefined),-15,-13,-1,10,39*
COc1cc(S(=O)(=O)NCCN2CCOCC2)ccc1-n1cnnn1,-15,15,0,11,4
COc1ccc(OC)c(NC(=O)COC(=O)c2cc3c(s2)CCC3)c1,-68,43,95*,72*,10
CC(C)c1ccc(/C=N/NC(=O)c2cc(-c3cccc([N+](=O)[O-])c3)n[nH]2)cc1,43,2,.,22,.
COc1ccc2cc(CCN3C(=O)c4ccccc4C3=O)c(=O)[nH]c2c1,-9,-4,3,-65,3
Cc1nc(S/C(=C\c2ccc(-c3ccc(C(=O)O)c(Cl)c3)o2)C(=O)O)n[nH]1,55*,86*,.,93*,.
CCOc1cc(C(=O)Nc2ccc(N3CCOCC3)cc2)cc(Br)c1OC,-25,10,0,61*,-13
O=C(Nc1nc(-c2cccs2)c(-c2cccs2)s1)C1CCCC1,-30,-2,-5,8,-13
CCn1c2ccccc2c2cc(N)ccc21,-7,2,-8,62*,0
Cc1cc(C)c(NC(=O)C2CCN(c3cnccn3)CC2)c(C)c1,-1,0,-4,3,3
CC(C)(C)NC(=O)Cn1c(Cl)nc2ccccc21,-34,-19,0,-6,12
Cc1ccc(-c2c[n+](CC(=O)N3c4ccccc4Sc4ccccc43)c3n2CCC3)cc1,-6,-2,-6,3,-13
CCn1c(SCC(=O)N/N=C/C=C/c2ccco2)nnc1-c1ccccc1,-37,3,1,6,0
Cc1c(NC(=O)C(C)OC(=O)c2c3c(nc4ccccc24)CCC3)c(=O)n(-c2ccccc2)n1C (centres undefined),-19,-5,-5,54*,12
CC(C)CNC(=O)c1c(N)n(/N=C/c2ccccn2)c2nc3ccccc3nc12,56*,24,-7,23,5

# Compound activity deposited in PubChem by several laboratories.
